Among the data in PubChem BioAssay AID686978 (National Center for Advancing Translational Sciences (NCATS), 2013) are Potency values, retold here.

The whole screen tested about 420,000 compounds, of which about 64,000 (15%) were called active. Roughly 27% stayed inconclusive and do not appear here. The call rests on the fitted dose curve; in most records, active means well fitted inhibition curve with a large enough effect; inconclusive means small, poorly fitted or top-dose-only effect; inactive means flat fitted curve, though single readings scatter. The list is a sample of the results. Where a call stands in place of a potency, no number is given.
Potency means the concentration at half of the fitted maximal effect.

The experiment in a line: qHTS for Inhibitors of human tyrosyl-DNA phosphodiesterase 1 (TDP1): qHTS in cells in absence of CPT. Further: nearly all actives have a fitted effect of over 55% in size. The note with it: DT40 Tdp1-/- hTDP1 cells, no CPT, ATP luminescence, 48 h; activity change, negative = growth inhibition: at 46.2 µM (top of the series). An outline of the steps: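 No-CPT arm: Tdp1-/-;hTDP1 DT40 cells (400/well) plus compounds, incubated ≥48 hr at 37 °C. Readout CellTiter-Glo luminescence.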
With `CC(=O)Nc1ccc(S(=O)(=O)N(C)CC(=O)NCCC2=CCCCC2)cc1`, the Potency entry is “inactive”.

With `S=C(NCCC1=CCCCC1)Nc1ccccc1`, the Potency is 23.1 µM (active).

Turning to `CCOc1ccc(S(=O)(=O)NCCC(=O)NCC2CCCO2)cc1` (stereo not given), the Potency result is “inactive”.

Consider `O=C(c1ccc(Br)o1)N(c1ccccn1)C1CCCCC1`, for which the Potency is 23.1 µM (active).

As for `COc1cc(/C=N/NC(=O)c2ccc(N3CCCC3=O)cc2)ccc1O`, the Potency is 16.4 µM (active).

Take `CCOC(=O)/C=C/CN(C(=O)OC(C)(C)C)S(=O)(=O)N1CC=CC1`: the Potency result was “inactive”.

In the case of `CCc1ccc(NC2Nc3cc(C)nn3S2)cc1` (stereo not given), the Potency result was “inactive”.

Regarding `CCOc1ncccc1C(=O)Nc1ccc(S(=O)(=O)Nc2nc(C)cc(C)n2)cc1`, the Potency entry is “inactive”.

With `CC(=O)NC(C)(C)C1CC=C(C)/C(=N\O)C1` (stereo not given), the Potency result was “inactive”.

Take `Fc1cc(F)c2nc(N3CCOCC3)sc2c1`: the Potency result was “inactive”.

On to `OCCC1CN(Cc2cccc(O)c2)CCN1CCc1ccccc1` (stereo not given), for which the Potency entry was “inactive”.

For `O=c1c(NCc2cccs2)nccn1-c1ccccc1`, the Potency result was “inactive”.

As to `O=C(O)c1cccc(S(=O)(=O)Nc2ccc(O)cc2Sc2nc3ccccc3s2)c1`, the Potency entry was “inactive”.

On to `CCOC(=O)CN1CC23C=CC(O2)C(C(=O)Nc2ccc(F)cc2)C3C1=O` (stereo not given), for which the Potency entry is “inactive”.

With `Cc1nn(C)c(C)c1S(=O)(=O)N1CCC(CO)(Cc2ccc(Cl)cc2)CC1`, the Potency was 16.4 µM (active).

Turning to `S=C(Nc1cccnc1)Nc1ccccn1`, the Potency result is “inactive”.

Regarding `Cc1cccc(C)c1NC(=O)C(c1ccccc1)N1CC(=O)Nc2ccccc21` (stereo not given), the Potency result is “inactive”.

In the case of `CCn1c(SCC(=O)N(C)C2CCS(=O)(=O)C2)nnc1-c1cccs1` (stereo not given), the Potency result was “inactive”.

`O=C(O)C(c1ccccc1)N1C(=O)/C(=C\c2ccc(-c3cccc(Cl)c3)o2)SC1=S` (stereo not given): the Potency entry was “inactive”.

In the case of `CCCCN1C(=O)C(CC(=O)NCc2cccs2)CC(C(=O)N2CCOCC2)=C1C` (stereo not given), the Potency result was “inactive”.

Consider `CCCCOc1ccc(C(C)(O)CCN2CCOCC2)cc1` (stereo not given), for which the Potency result was “inactive”.

With `CCCC/S(C)=N/S(=O)(=O)c1ccc(C)cc1` (stereo not given), the Potency entry was “inactive”.

As for `CCCS(=O)(=O)NC(=O)C1(C)CCCN(C(=O)c2ccnc(Cl)c2)C1` (stereo not given), the Potency result was “inactive”.

Consider `CC(=O)c1ccc(NC(=O)c2ccc(-n3cncn3)c([N+](=O)[O-])c2)cc1`, for which the Potency entry was “inactive”.

As to `CCCNC(=O)NCc1ccc(N2CCCC2=O)cc1`, the Potency result was “inactive”.
